Reference: PubChem BioAssay (EPA / NIEHS)
The source made the active and inactive calls. Rule for the calls: active = hit-call score of the fitted dose curve at least 0.9, where 1 is the maximum; inactive = score below 0.9.

The molecules below were run on Transforming growth factor beta 1 (TGFb1), TGFB1 (gene 7040) (assay: BSK_KF3CT_TGFb1: BioMAP Diversity Plus: KF3CT Assay for Transforming growth factor beta 1 (TGFb1) Biomarker Activity (AID 2283072)). Conditions: primary human keratinocytes with fibroblasts; actives raise or lower the signal.
Method: BSK_KF3CT is a cell-based, multiplexed-readout assay that uses keratinocytes and foreskin fibroblasts, a human skin primary cell co-culture, with measurements taken at 24 hours after chemical dosing in a 96-well plate.BSK_KF3CT_TGFb1 is an assay component measured in the BSK_KF3CT assay. It measures TGF-b1 antibody related to regulation of gene expression using ELISA technology.Data from the assay component BSK_KF3CT_TGFb1 was analyzed into 1 assay endpoint. This assay endpoint, BSK_KF3CT_TGFb1, was analyzed with bidirectional fitting relative to DMSO as the negative control and baseline of activity. Using a type of binding reporter, gain or loss-of-signal activity can be used to understand changes in the signaling as they relate to the gene TGFB1. Furthermore, this assay endpoint can be referred to as a primary readout, because this assay has produced multiple assay endpoints where this one serves a signaling function. To generalize the intended target to other relatable targets, this assay endpoint is annotated to the growth factor intended target family, where the subfamily is transforming growth factor beta.
The levels of cell surface (or secreted, indicated by the prefix "s") biomarker endpoints were measured by ELISA. Overt cytotoxicity to cells in confluent adherent cultures (all systems other than the BT system) was assessed by measuring total protein levels using sulforhodamine B (SRB) staining in parallel cultures at the time of biomarker measurements, indicated as SRB endpoints. For proliferation assays for adherent cell types, individual cell types are cultured at sub-confluence and relative cell numbers quantified by SRB staining at time points optimized for each system (48 h: 3C and CASM3C systems; 72 h: BT and HDF3CGF systems; 96 h: SAg system). SRB was performed by staining cells with 0.1% SRB after fixation with 10% TCA and reading wells at 560 nm.Viability and proliferation of PBMC (T cells) was quantified by Alamar Blue reduction for the SAg and BT systems. For PBMC viability (referred to as PBMC Cytotoxicity within the assay endpoint names), cells were plated (75,000/well in a 96-well plate) and then chemical samples added for 1 h before addition of activators, SEB and TSST-1 (20 ng/mL final concentration each). Cells were incubated for 90 h. Then, Alamar Blue (20 uL/well) (Invitrogen, Cat DAL1100) was added for 6 h, and the plates were read with a fluorescence microplate reader at 546/580 nm (excitation/emission). For PBMC proliferation, cells were plated and activated as above but incubated for only 16 h prior to addition of Alamar Blue. Plates were read after 6 h.

Row | Compound | outcome | AC50
1 | Brc1nc2ccccc2s1 | inactive | 
2 | O=C=NCc1cccc(CN=C=O)c1 | inactive | 
3 | Nc1cc([N+](=O)[O-])cc(Cl)c1O | inactive | 
4 | O=C1C=CC(=O)N1c1ccc(Cc2ccc(N3C(=O)C=CC3=O)cc2)cc1 |  | 3.46 µM (active)
5 | CC1=CC2C3C=CC(C3)C2C1C (stereo unspecified) | inactive | 
6 | Cc1cnccn1 | inactive | 
7 | Cc1cc(C)c(O)c(C(C)(C)C)c1 |  | 30.8 µM (active)
8 | CC(C)CCCC(C)CCO (stereo unspecified) |  | 30.1 µM (active)
9 | CC(C)(C)c1cc(CCC(=O)NCCCCCCNC(=O)CCc2cc(C(C)(C)C)c(O)c(C(C)(C)C)c2)cc(C(C)(C)C)c1O | inactive | 
10 | CCN(CC)c1ccc(C=O)cc1 | inactive | 
11 | O=C1c2c(O)ccc(Nc3ccc(CCO)cc3)c2C(=O)c2c([N+](=O)[O-])ccc(O)c21 | inactive | 
12 | Cc1ccc(S(=O)(=O)C(I)I)cc1 | inactive | 
13 | CCN(CC)c1ccc(C=O)c(O)c1 | inactive | 
14 | O=C=Nc1cccc2c(N=C=O)cccc12 | inactive | 
15 | CCOC(C=C(C)CCC=C(C)C)OCC |  | 3.97 µM (active)
16 | O=C(c1ccccc1)c1ccc(O)cc1O | inactive | 
17 | CCN(CC)c1ccc2c(c1)Oc1cc(N(CC)CC)ccc1C21OC(=O)c2ccccc21 | inactive | 
18 | Cc1cc(O)c(C(C)(C)C)cc1C(C)(C)C |  | 3.85 µM (active)
19 | C[C@]12CC[C@H]3C(=CCc4cc(O)ccc43)[C@@H]1CCC2=O | inactive | 
20 | CCN(CC)c1ccc(N=Nc2ccccc2)cc1 | inactive | 
21 | Cc1ccc(O)c(-n2nc3ccccc3n2)c1 | inactive | 
